Among all 360,000 compounds or so, about 3,000 (0.83%) were called active. For the sample, actives were picked, then their nearest neighbours and some compounds at random. Unmarked numbers belong to inactive results. Cut-off read from the data, not from the text of the source: active = inhibition above about 50%; inactive = the rest.

This assay deals with DNA (cytosine-5)-methyltransferase 1 (Homo sapiens) (UniProt P26358). In words: human DNMT1 methyltransferase inhibitors, primary screen, biochemical, molecular beacon, fluorescence, HinP1I cleavage, uHTS (AID 588458). To be noted: at 10 µM, active compounds read high.
Sequence of DNA (cytosine-5)-methyltransferase 1 (Homo sapiens) (P26358 504-1616 limits assumed): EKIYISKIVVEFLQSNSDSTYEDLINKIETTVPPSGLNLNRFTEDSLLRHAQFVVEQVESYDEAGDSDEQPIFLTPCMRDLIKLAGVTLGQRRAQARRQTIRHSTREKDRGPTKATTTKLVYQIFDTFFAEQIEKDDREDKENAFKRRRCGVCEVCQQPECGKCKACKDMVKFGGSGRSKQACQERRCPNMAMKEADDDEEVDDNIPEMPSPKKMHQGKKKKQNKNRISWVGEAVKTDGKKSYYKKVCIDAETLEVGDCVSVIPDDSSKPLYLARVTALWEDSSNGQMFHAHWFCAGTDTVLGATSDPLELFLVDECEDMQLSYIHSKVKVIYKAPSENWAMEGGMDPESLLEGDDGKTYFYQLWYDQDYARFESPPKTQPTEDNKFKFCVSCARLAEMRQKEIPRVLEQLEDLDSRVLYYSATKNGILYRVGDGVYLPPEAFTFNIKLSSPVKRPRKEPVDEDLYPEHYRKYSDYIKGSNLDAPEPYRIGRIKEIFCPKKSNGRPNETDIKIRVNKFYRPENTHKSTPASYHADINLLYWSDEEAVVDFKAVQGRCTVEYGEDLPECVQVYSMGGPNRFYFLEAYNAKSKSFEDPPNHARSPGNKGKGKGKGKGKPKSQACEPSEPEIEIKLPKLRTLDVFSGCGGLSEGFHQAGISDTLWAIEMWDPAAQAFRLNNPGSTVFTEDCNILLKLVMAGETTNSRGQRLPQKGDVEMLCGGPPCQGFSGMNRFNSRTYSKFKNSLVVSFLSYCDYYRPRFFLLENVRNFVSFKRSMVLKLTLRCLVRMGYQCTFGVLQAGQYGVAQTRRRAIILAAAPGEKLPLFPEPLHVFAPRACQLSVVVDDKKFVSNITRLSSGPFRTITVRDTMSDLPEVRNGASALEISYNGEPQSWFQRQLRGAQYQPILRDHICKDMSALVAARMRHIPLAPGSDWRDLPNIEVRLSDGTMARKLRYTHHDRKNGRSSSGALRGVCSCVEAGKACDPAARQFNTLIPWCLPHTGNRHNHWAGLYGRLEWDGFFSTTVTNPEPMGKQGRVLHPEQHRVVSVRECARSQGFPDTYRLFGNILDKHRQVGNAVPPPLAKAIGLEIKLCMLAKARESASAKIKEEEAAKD
With `CCOC(=O)Cc1csc(NC(=O)COc2ccc3c(C)cc(=O)oc3c2)n1`, the inhibition (reported as % activation of signal) was -0.49%.
In the case of `CCN(CC)c1ccc(NC(=O)c2ccc(Cl)nc2)cc1` it was -2.12%; in that of `COc1ccc(C(=O)OCC(=O)NCCCc2ccccc2)cc1OC`, 0.32%; in that of `Cc1cc(C)c(C(=O)CSc2nc(C)cc(=O)[nH]2)c(C)c1`, -2.03%.
Turning to `N#CCC(=O)Nc1ccc(C(=O)OCC(=O)Nc2sc3c(c2C#N)CCCC3)cc1`, the inhibition (reported as % activation of signal) is -11.8%.
In the case of `COc1cccc(C=CC(=O)C=CC=Cc2ccccc2)c1` it was 13.2%; in that of `Cc1cc(C)n2nc(C(=O)N(C)C(c3ccccc3)c3ccccc3)nc2n1`, 2.32%.
The result for `Cc1cc(C)nc(NS(=O)(=O)c2ccc(N/C=C\C(=O)c3cccs3)cc2)n1` reads -0.17%; that for `CC(C)n1ncc2c(C(=O)N3CCN(Cc4cccs4)CC3)cc(C3CC3)nc21`, 2.36%; that for `COc1cccc(CC(=O)N2CCCC(CCC(=O)N3CCN(c4ccccn4)CC3)C2)c1` (centres undefined), -0.42%.
The result for `COc1ccccc1C(CNC(=O)c1cccc(NS(=O)(=O)c2ccc(Br)cc2)c1)N(C)C` (centres undefined) reads 2.12%; that for `CC(C)(C)N(Cc1ccccc1)C(=O)c1ccncc1`, 82.6% (active); that for `Cc1ccc2c(CN3CCN(S(=O)(=O)c4ccccc4C(F)(F)F)CC3)cc(=O)oc2c1`, -2.32%.
Turning to `Cc1ccc(N2C(=O)CC(Nc3cccc4ccccc34)C2=O)cc1` (centres undefined), the inhibition (reported as % activation of signal) is -1.89%.
Regarding `Cc1c(-c2ccccc2)n[nH]c1C(=O)N=Nc1c(O)[nH]c2ccccc12`, the inhibition (reported as % activation of signal) is 47.8%.
In the case of `CC(C)(C)n1nc(Cc2cccc3ccccc23)c(C#N)c1N` it was 3.39%.
In the case of `CC(=O)[C@@]12O[C@@H]1C[C@H]1[C@@H]3CC[C@H]4C[C@@H](O)CC[C@]4(C)[C@H]3CC[C@@]12C` it was 1%; in that of `COc1ccc(C2=NOC3(CC(=O)N(c4ccc(Cl)cc4)C3=O)C2)c(OC)c1` (centres undefined), -6.34%; in that of `CCN1CCN(C(=O)N[C@@H](C(=O)N[C@@H]2C(=O)N3C(C(=O)O)=C(CSc4nnnn4C)CS[C@H]23)c2ccc(O)cc2)C(=O)C1=O`, 1.74%.
Regarding `Nc1nc(Br)c2ccccc2c1-c1ccc(F)cc1`, the inhibition (reported as % activation of signal) was -9.34%.
Turning to `COc1ccc(S(=O)(=O)N2CCOC2CNC(=O)C(=O)NCc2ccncc2)cc1OC` (centres undefined), the inhibition (reported as % activation of signal) was -1.09%.
In the case of `CCCCCCc1cc2cc(-c3nnc(-c4ccccc4)o3)c(=O)oc2cc1O` it was 88.6% (active).
The result for `CCOC(=O)c1c(C)[nH]c(C)c1C(=O)CSc1nc(N)cc(N)n1` reads -17.2%.
The result for `CC(C)C(NC(=O)c1c(F)cccc1F)C(=O)NCc1ccncc1` (centres undefined) reads 1.21%.
For the molecule `COc1ccc(NC(=O)C2C3C=CC(C3)C2C(=O)NCc2ccccn2)c(OC)c1` (centres undefined), the inhibition (reported as % activation of signal) is 1.26%.
For `CCOc1cccc(/C=N/N2C(=O)CSC2=S)c1O`, the inhibition (reported as % activation of signal) was -12.4%.
With `CC1CN(C(=O)c2ccccc2NS(=O)(=O)c2cccc([N+](=O)[O-])c2)CC(C)O1` (centres undefined), the inhibition (reported as % activation of signal) is 65.4% (active).
The result for `CC1(C(=O)NCc2ccc(F)c(F)c2)Cc2c(-c3ccc4c(c3)OCO4)ccnc2O1` (centres undefined) reads -0.89%.
In the case of `CCOC(=O)c1sc(=NC(=O)/C=C/c2cccs2)n(C)c1C` it was 10.1%.
On to `COc1ccc(C2=NOC(C(=O)NCc3ccco3)C2)cc1OC` (centres undefined), for which the inhibition (reported as % activation of signal) is 1.36%.
In the case of `Cc1cc([N+](=O)[O-])ccc1NS(=O)(=O)c1ccccc1` it was 3.46%; in that of `O=C(COC(=O)CSc1nnc(-c2ccc(Cl)cc2)o1)Nc1cc(Cl)cc(Cl)c1`, 3.58%.
As for `COc1ccc(C(CC(=O)Nc2ccc(C)cc2)NC(=O)C(F)(F)F)cc1` (centres undefined), the inhibition (reported as % activation of signal) is 1.22%.
The result for `C/C(=N\NC(=O)CCn1nc(C)cc1C)C(C)(C)C` reads -0.8%; that for `O=C(Nc1nc(-c2ccco2)c(-c2ccco2)s1)c1ccco1`, 80.6% (active).
As to `O=C(Nc1ccccc1)c1cc2ccccc2[nH]1`, the inhibition (reported as % activation of signal) was -1.95%.
The result for `CC(=O)N1CCc2cc(Br)cc(S(=O)(=O)CCC(=O)Nc3c(C)n(C)n(-c4ccccc4)c3=O)c21` reads 0.99%; that for `O=C(Nc1cccc(-c2nc3ccccc3[nH]2)c1)c1ccc(C(=O)Nc2cccc(-c3nc4ccccc4[nH]3)c2)cc1`, 56.8% (active).
In the case of `CSc1ccc(CNC(=O)C2(C)CCCN2C)cc1` (centres undefined), the inhibition (reported as % activation of signal) was 9.6%.
The result for `O=C(c1ccccc1Cl)N(Cc1ccccc1F)N1C(=O)CCCC1=O` reads 1.73%; that for `CC(C)C(=O)Nc1ccc2c(c1)oc1ccccc12`, -5.97%.
The result for `Cc1ccc(NC(=O)c2cc(-c3ccc(C)o3)nc3ccccc23)nc1` reads 76.5% (active); that for `O=C(CCSCCc1ccccn1)Nc1nccs1`, -3.62%; that for `O=C(Nc1nonc1-c1ccc(Cl)cc1)c1ccco1`, 9.05%.
The result for `CCCn1c(C)cc(/C=C(\C#N)C(=O)OCC(=O)Nc2cc(OC)c(OC)c(OC)c2)c1C` reads -3.49%; that for `Cc1ccc2nc(-c3ccco3)c(Cc3cccc(Cl)c3)n2c1`, -0.88%.
For `CC1(C)CC(=O)C(C=NCCC2=CCCCC2)=C(O)C1`, the inhibition (reported as % activation of signal) was 6.68%.
The result for `COc1ccc(OC)c(NC(=O)c2cc(-c3cc(F)ccc3OCC3CCCO3)n[nH]2)c1` (centres undefined) reads 105% (active).
Regarding `O=C(NCc1ccncc1)C1CCCN(S(=O)(=O)c2ccc(Br)cc2)C1` (centres undefined), the inhibition (reported as % activation of signal) is -0.42%.
Regarding `Nc1nnn(CC(=O)N/N=C/c2ccccc2)n1`, the inhibition (reported as % activation of signal) is 0.13%.
In the case of `CC(C)(C)NC(=O)C(c1ccncc1)N(C(=O)CNC(=O)c1ccco1)c1ccc2c(c1)OCO2` (centres undefined) it was -1.68%; in that of `CC(C)(C)c1ccccc1NC(=O)CN1C(=O)NC2(CCCC2)C1=O`, 1.67%.
The result for `CCOc1ccccc1C1NC(=O)NC(C)=C1C(=O)OCc1ccco1` (centres undefined) reads -2.52%; that for `COc1cccc(C(=O)Nc2ccc3nc4n(c(=O)c3c2)CCCCC4)c1`, 3.72%.
The result for `C=CCC[C@H](Cc1ccc(F)cc1)C(=O)OC[C@@H](Cc1c[nH]c2ccccc12)NC(=O)[C@H](CC=C)CC(=O)N[C@H](CO)Cc1ccccc1` reads 4.02%; that for `CCCC(C(=O)NCc1ccco1)N(C(=O)CNS(=O)(=O)c1ccccc1)C1CCCC1` (centres undefined), 0.13%; that for `C=C(C)C(=O)Nc1cccc(C2=NOC3(C2)C[C@H](C(N)=O)N(C(=O)C(c2ccccc2)c2ccccc2)C3)c1` (some centres undefined), 98.1% (active).
Regarding `O=C(COc1ccc([N+](=O)[O-])cc1)Nc1cccc(C(=O)Nc2ccccc2C(=O)O)c1`, the inhibition (reported as % activation of signal) was -0.08%.
For `Cc1cc(O)c(Sc2ccccc2)c(=O)o1`, the inhibition (reported as % activation of signal) is 4.53%.
Regarding `C=CC[C@@H](CC(=O)N[C@H](CO)Cc1ccccc1)C(=O)N[C@@H](COC(=O)[C@@H](CC=C)Cc1ccc(F)cc1)Cc1c[nH]c2ccccc12`, the inhibition (reported as % activation of signal) is 63.8% (active).
In the case of `CCN(CC)S(=O)(=O)c1ccc(N2CC(C(=O)NCc3cccnc3)CC2=O)cc1` (centres undefined) it was 2.78%; in that of `C/C=C\C=C\C(=O)N1CC2(CC(c3cccc(NC(=O)/C(C)=C\C)c3)=NO2)C[C@H]1C(N)=O` (some centres undefined), -7.28%; in that of `O=c1[nH]c(/C=C\c2cccc(C(F)(F)F)c2)nc(O)c1[N+](=O)[O-]`, 4.66%.
In the case of `COC(=O)Nc1nc2ccc(Sc3ccccc3)cc2[nH]1` it was 23.1%; in that of `COc1ccc(S(=O)(=O)N2CCC(C(=O)NCCC(=O)NCCc3cccc(F)c3)CC2)cc1`, 2%; in that of `O=C(c1ccc(CS(=O)(=O)c2ccccc2)o1)N1CCN(c2ccccc2)CC1`, 84.6% (active).
`COc1ccc(CC(=O)Nc2ccc(-c3nnc(-c4ccc(C)cc4)o3)cc2)cc1`: the inhibition (reported as % activation of signal) is 58.3% (active).
The result for `COc1ccc(NC(=O)Cn2c(-c3ccc(OC)cc3)cn(-c3ccc(C)cc3)c2=O)cc1` reads -10.9%; that for `Cn1c(Nc2ccc(F)cc2)nc2cc(-c3ccsc3)sc2c1=O`, 1.88%; that for `CN(C)/C=C(/C(=O)c1ccc(Cl)cc1)S(=O)(=O)c1ccccc1`, 70% (active).
In the case of `Cc1cccc(CC(=O)N2CCN=C2SCc2ccc([N+](=O)[O-])cc2)c1` it was -5.45%.
In the case of `CC(C)(C)C(=O)N(Cc1ccccc1)c1ccccn1` it was -1.5%; in that of `O=C1/C(=C\c2ccc([N+](=O)[O-])cc2)CS(=O)(=O)C/C1=C/c1ccc([N+](=O)[O-])cc1`, 101% (active); in that of `CCCn1nc(C(=O)OCc2nc(N)nc(Nc3ccccc3C)n2)c2ccccc2c1=O`, -3.44%.
`c1ccc2cc3[nH]c(CN4CCCCC4)nc3cc2c1`: the inhibition (reported as % activation of signal) was 83.2% (active).
In the case of `OCCCC1CCCCN1Cc1nc(Cc2ccccc2Cl)no1` (centres undefined) it was 0.35%; in that of `CN(Cc1cc2cc(F)ccc2[nH]1)Cc1nc(-c2cnccn2)no1`, 0.73%.
Regarding `COCCNC(=O)CSc1nc(N)c(NC(=O)c2ccco2)c(=O)[nH]1`, the inhibition (reported as % activation of signal) was 4.39%.
For `CCN(C(=O)CSc1nc2ccccc2n1CC)C1CCS(=O)(=O)C1` (centres undefined), the inhibition (reported as % activation of signal) is 0.17%.
As to `CCOC(=O)c1cccc(NC(=O)c2ccc(F)cc2F)c1`, the inhibition (reported as % activation of signal) was 2.92%.
In the case of `Cc1ccc(C)c(C(O)c2ncc(-c3cccc4ccccc34)[nH]2)c1` (centres undefined) it was -0.1%; in that of `C=C(Br)CN1CCN(CC(=C)Br)CC1`, 1.67%; in that of `COc1cc(/C(=C/c2ccccc2)c2ccccc2)c2c(c1)oc1ccccc12`, 10.2%.
For the molecule `CC(=O)Nc1ccc(NC(=O)CCCNC(=O)c2ccc(Cl)cc2)cc1`, the inhibition (reported as % activation of signal) was -1.09%.
The result for `NC(=O)COc1ccc(NC(=O)c2ccccc2-c2ccccc2)cc1` reads 1.27%; that for `CCC(C)Cn1c(O)cc2nn(-c3nc4ccccc4s3)c(=O)c-2c1C` (centres undefined), 52.2% (active).
In the case of `O=C(c1ccc(S(=O)(=O)NCc2ccco2)cc1)N1CCN(c2ccccc2)CC1` it was 3.68%.
The result for `CC1CCN(C(=O)C2CCN(S(=O)(=O)N3CCC4(CC3)OCCO4)CC2)CC1` reads 1.13%; that for `CCCNC(=O)C1(C)CCN1C(=O)Cc1ccc(-c2ccccc2)cc1` (centres undefined), -1.26%.

For the origin of these results see PubChem BioAssay AID588458 (Sanford-Burnham Center for Chemical Genomics, 2011).
